Only some compounds are listed: those with a hit (about 3.6% of all), similar ones and a draw of the others.
Anthrax LF inh2: Bacillus anthracis LF protease inhibitors, primary screen, biochemical, multiplex microsphere, MLPCN library | Lethal factor (Bacillus anthracis), P15917 | multiplex microsphere protease cleavage assay | inhibition, % at 10 µM | 360,000 tested, 0.12% active; note: plate controls were buffer without enzyme for full effect and enzyme alone for no effect
Target sequence (P15917 whole entry, looked up): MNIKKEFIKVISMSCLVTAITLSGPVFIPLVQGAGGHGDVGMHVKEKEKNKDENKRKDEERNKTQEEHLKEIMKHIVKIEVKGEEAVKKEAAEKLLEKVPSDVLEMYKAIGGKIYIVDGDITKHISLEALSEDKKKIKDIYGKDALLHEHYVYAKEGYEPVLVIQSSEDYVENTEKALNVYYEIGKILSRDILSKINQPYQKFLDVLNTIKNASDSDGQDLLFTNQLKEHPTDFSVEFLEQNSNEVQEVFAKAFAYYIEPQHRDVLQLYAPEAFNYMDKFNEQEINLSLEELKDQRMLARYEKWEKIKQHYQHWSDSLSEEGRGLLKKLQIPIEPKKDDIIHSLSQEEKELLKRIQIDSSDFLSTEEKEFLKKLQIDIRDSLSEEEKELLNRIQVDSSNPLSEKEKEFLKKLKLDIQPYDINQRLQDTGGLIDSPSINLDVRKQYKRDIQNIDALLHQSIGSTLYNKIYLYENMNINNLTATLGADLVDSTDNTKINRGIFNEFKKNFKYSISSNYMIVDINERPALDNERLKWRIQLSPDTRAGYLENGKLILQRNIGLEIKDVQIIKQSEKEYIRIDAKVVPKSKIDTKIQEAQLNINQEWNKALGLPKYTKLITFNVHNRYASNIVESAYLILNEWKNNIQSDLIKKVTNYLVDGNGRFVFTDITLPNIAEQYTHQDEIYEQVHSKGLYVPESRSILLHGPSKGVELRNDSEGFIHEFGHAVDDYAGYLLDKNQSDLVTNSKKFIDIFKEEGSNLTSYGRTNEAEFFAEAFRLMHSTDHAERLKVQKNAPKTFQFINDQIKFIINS
BoNT-F LC inh: BoNT/F light chain protease inhibitors, primary screen, biochemical, flow cytometry, MLPCN library; 360,000 tested, 0.22% active; inhibition, % at 10 µM; Botulinum neurotoxin type F light chain protease (Clostridium botulinum); Multiplex microsphere protease cleavage assay; in the data active = inhibition above about 35%, passing the limit was not always enough; inconclusive = no clear call, values can overlap the other calls; note: plate controls were buffer without enzyme for full effect and enzyme alone for no effect
BoNT A protease: BoNT/A light chain protease inhibitors, primary screen, biochemical, flow cytometry, MLPCN library; Botulinum neurotoxin type A light chain protease (Clostridium botulinum A str. ATCC 3502); 360,000 tested, 0.17% active; inhibition, % at 10 µM; AID 588499, 2011; multiplex microsphere protease substrate cleavage; note: plate controls were buffer without enzyme for full effect and enzyme alone for no effect
Bead autofluor: compound fluorescence in toxin protease inhibitor counterscreen; 360,000 tested, 3.1% active; AID 624483; fluorescence intensity (test concentration not listed); compound autofluorescence counterscreen, microsphere flow cytometry; stronger effect = higher value; in the data active = fluorescence intensity above about 16000; inconclusive = no clear call, values can overlap the other calls
MazF activator: activators of E. coli MazEF toxin-antitoxin RNase, primary screen, biochemical, fluorescence, uHTS | FAM/BHQ RNA-DNA oligo cleavage fluorescence, 5 h | activation, % at 20 µM | 350,000 tested, 0.32% active | AID 504720, 2011; in the data active = activation above about 50%
Starred values were filed as active, the others as inactive. Cut-off read from the data, not from the text of the source, unless noted: active = inhibition above about 30%; inconclusive = no clear call, values can overlap the other calls; inactive = below that.

CCCCC(=O)N(C)c1c(C)nc2ccc(C(=O)N3CCN(S(=O)(=O)CC)CC3)cn12 was read as Anthrax LF inh2 0, BoNT-F LC inh 0, BoNT A protease 0 and Bead autofluor 3734.
O=C(Cc1cccs1)N1CCN(S(=O)(=O)c2ccc(Br)cc2)CC1 was read as Anthrax LF inh2 1, BoNT-F LC inh 1, BoNT A protease 0, Bead autofluor 2233 and MazF activator -1.
`Cc1ncoc1C(=O)Nc1ccccc1-c1ccccc1` gave Anthrax LF inh2 1, BoNT-F LC inh 0, BoNT A protease 0, Bead autofluor 23728* and MazF activator 3.
Clc1ccc(Cl)c(-c2ccc(/C=N/c3ncn[nH]3)o2)c1 was read as Anthrax LF inh2 -12, BoNT-F LC inh 1, BoNT A protease inconclusive, Bead autofluor 22627* and MazF activator 3.
Screening Cn1cc(-c2nnnn2-c2cccc(C(F)(F)F)c2)c(C(F)(F)F)n1 returned Anthrax LF inh2 -2, BoNT-F LC inh -4, BoNT A protease -3, Bead autofluor 24492* and MazF activator 0.
`COc1ccccc1NS(=O)(=O)c1ccc(C(=O)NCCCN2CCCC2=O)cc1` gave Anthrax LF inh2 3, BoNT-F LC inh -2, BoNT A protease -1, Bead autofluor 9000 and MazF activator 5.
CC(C)CNC(=S)NNC(=O)c1ccco1 was read as Anthrax LF inh2 -1, BoNT-F LC inh 1, BoNT A protease 1, Bead autofluor 22008* and MazF activator -2.
For CCCCc1ccc(-c2csc(/C(C#N)=C\c3ccc(C)o3)n2)cc1 the results were Anthrax LF inh2 4, BoNT-F LC inh 1, BoNT A protease 6, Bead autofluor 22503* and MazF activator 16.
For CCn1c2ccccc2c2cc(NC(=O)c3cccc(OC)c3)ccc21 the results were Anthrax LF inh2 3, BoNT-F LC inh 0, BoNT A protease 4, Bead autofluor 22832* and MazF activator 4.
For CC1CCCN(S(=O)(=O)c2cccc(C(=O)NCCCN3CCCC3=O)c2)C1 (stereo not given) the results were Anthrax LF inh2 -3, BoNT-F LC inh -3, BoNT A protease 0, Bead autofluor 2921 and MazF activator 4.
C[C@@H]1CCCCO[C@H](CN(C)Cc2ccc(C(=O)O)cc2)[C@H](C)CN([C@@H](C)CO)C(=O)c2cc(NC(=O)Nc3ccc(C(F)(F)F)cc3)ccc2O1 was read as Anthrax LF inh2 -8, BoNT-F LC inh 4, BoNT A protease 0, Bead autofluor 3043 and MazF activator 11.
Screening CC(=O)NC1(C(F)(F)F)N=C2SCCN2C1=O (stereo not given) returned Anthrax LF inh2 -1, BoNT-F LC inh -9, BoNT A protease inconclusive, Bead autofluor 22076* and MazF activator -3.
CCCN(CCC)C(=O)c1ccc2c(c1)N(CC)C(=O)c1ccccc1S2(=O)=O was read as Anthrax LF inh2 -3, BoNT-F LC inh inconclusive, BoNT A protease 1, Bead autofluor 4844 and MazF activator 1.
COc1ccc(NC(=O)N2CCC(c3nc(-c4cccs4)no3)CC2)cc1 was read as Anthrax LF inh2 -4, BoNT-F LC inh 6, BoNT A protease 1, Bead autofluor 9612 and MazF activator 2.
`CN(C)S(=O)(=O)N1CCN(c2ccc(Cl)cc2)CC1` gave Anthrax LF inh2 -2, BoNT-F LC inh 0, BoNT A protease 0, Bead autofluor 16470* and MazF activator 5.
For CCn1c(SCc2nc3ccccc3c(=O)[nH]2)nnc1-c1cccnc1 the results were Anthrax LF inh2 1, BoNT-F LC inh 1, BoNT A protease inconclusive, Bead autofluor 23337* and MazF activator 3.
For N#CC1(C#N)C(C(N)=O)C1c1ccccc1 (stereo not given) the results were Anthrax LF inh2 1, BoNT-F LC inh 0, BoNT A protease 0, Bead autofluor 2573 and MazF activator 0.
Screening O=C(NCCN1CCOCC1)c1cc2sccc2n1Cc1ccc(F)cc1 returned Anthrax LF inh2 -9, BoNT-F LC inh 8, BoNT A protease 4, Bead autofluor 15116 and MazF activator 3.
For COC(=O)CNC(=O)/C=C/c1ccc(OC)cc1 the results were Anthrax LF inh2 -6, BoNT-F LC inh -1, BoNT A protease 0, Bead autofluor 19785* and MazF activator 0.
For O=C(O)CCCN1C(=O)C2C3CCC(C3)C2C1=O (stereo not given) the results were Anthrax LF inh2 0, BoNT-F LC inh 3, BoNT A protease 0, Bead autofluor 3621 and MazF activator 2.
Screening O=S(=O)(c1cc(Cl)ccc1Cl)N1CCNCC1 returned Anthrax LF inh2 -2, BoNT-F LC inh -11, BoNT A protease -5, Bead autofluor 20984* and MazF activator 0.
`CC(C)CCNC(=O)CN(CCCN1CCOCC1)C(=O)Cn1nnc(-c2ccc(F)cc2)n1` gave Anthrax LF inh2 1, BoNT-F LC inh 5, BoNT A protease 4, Bead autofluor 22173* and MazF activator 5.
For COc1ccc(/C=C2\SC(=S)N(Cc3cccnc3)C2=O)cc1C the results were Anthrax LF inh2 20, BoNT-F LC inh 12, BoNT A protease 38*, Bead autofluor 2712 and MazF activator -16.
c1ccc(OCc2nn3c(-c4ccncc4)nnc3s2)cc1 was read as Anthrax LF inh2 -1, BoNT-F LC inh -5, BoNT A protease -4, Bead autofluor 21442* and MazF activator -6.
COc1ccc(C(=O)OC2CCN(c3ncc(C(F)(F)F)cc3Cl)CC2)cc1 was read as Anthrax LF inh2 2, BoNT-F LC inh 5, BoNT A protease 1, Bead autofluor 5195 and MazF activator -6.
CCOc1ccccc1CN1CCNC(=O)C1CC(=O)NCc1nccn1CC (stereo not given) was read as Anthrax LF inh2 -4, BoNT-F LC inh -4, BoNT A protease 0, Bead autofluor 6122 and MazF activator -3.
`COc1ccc(-c2nnc(NC(=O)c3ccc(S(=O)(=O)N(C)CC4CCCO4)cc3)o2)c(OC)c1` (stereo not given) gave Anthrax LF inh2 5, BoNT-F LC inh 6, BoNT A protease 6, Bead autofluor 4462 and MazF activator 2.
`CC1=C(C)C(=O)N(CCC(=O)O)C1=O` gave Anthrax LF inh2 -16, BoNT-F LC inh 4, BoNT A protease 2, Bead autofluor 20985* and MazF activator 6.
For Cc1nc2ccc(C(=O)N(C)Cc3ccccc3)cn2c1N(C)C(=O)CCc1ccccc1 the results were Anthrax LF inh2 -7, BoNT-F LC inh -7, BoNT A protease 0 and Bead autofluor 4036.
`O=C(Nc1cccnc1)c1ccccc1F` gave Anthrax LF inh2 -6, BoNT-F LC inh -12, BoNT A protease -1, Bead autofluor 3832 and MazF activator 6.
For COc1cccc(-c2cc(C(=O)Nc3c(C)n(C)n(-c4ccccc4)c3=O)no2)c1 the results were Anthrax LF inh2 0, BoNT-F LC inh 1, BoNT A protease 0, Bead autofluor 3390 and MazF activator -4.

Bioassay records: PubChem, several laboratories
